According to PubChem BioAssay AID743285 (National Center for Advancing Translational Sciences (NCATS), 2014):
Out of some 1,100 compounds screened, fewer than 10 were called active. Calls come from the whole dose curve; as a rule, active = well fitted curve in the direction sought with a large enough effect; inconclusive = small, poorly fitted or top-dose-only effect, or another doubt; inactive = no such curve, though single readings can be large or run the other way. A selection follows.

Assay: qHTS for Inhibitors of PI5P4K: ADP-Glo counter assay
Conditions: ADP-Glo detection counter-screen, luciferase luminescence, no enzyme; series mostly up to 76.9 µM; activity change, negative = inhibition: at the top concentration
Excerpt: In addition to finding PI5P, we discovered the type II phosphatidylinositol 5-phosphate 4-kinase (PI5P4K) family (alpha, beta, gamma isoforms) that catalyze the conversion of PI5P to PI(4,5)P2. Alternatively, PI(4,5)P2 can also be synthesized through phosphatidylinositol-4-phosphate (PI4P) by the type I phosphatidylinositol 4-phosphate 5-kinases (PI4P5K). These PI5P4K enzymes therefore represent one way by which cells can regulate endogenous PI5P levels and play important roles in insulin signaling and in stress responses. […] A qHTS PI5P4K-alpha ADP-Glo assay was developed to identify specific modulators of human PI5P4K, phosphatidylinositol-5-phosphate 4-kinase (Type II PIPK). This assay was screened against the MLSMR containing ~400,000 small molecules (PubChem AID 652105). To confirm that the hits were not interacting with the detection enzyme system, a 1536-well counterscreen against the ADP-Glo kit (Promega) was utilized, as described in Davis et al., 2013 [1]. For this assay, an ATP/ADP mix of 80% ATP and 20% ADP was used to mimic the PI5P4K-alpha enzyme reaction. […] Therefore, true inhibitors of PI5P4K-alpha should have no activity in this assay. Davis et al., PLoS One. 2013;8(1):e54127. NIH Chemical Genomics Center [NCGC] NIH Molecular Libraries Probe Centers Network [MLPCN] MLPCN Grant: MH096575 Assay Submitter (PI): Atsuo Sasaki, Beth Israel Deaconess Medical Center
Two micoliter of assay buffer (0.038 M HEPES pH 7.4, 0.28 mM EGTA, 0.1% CHAPS, 7.5% DMSO) was dispensed into Greiner white solid bottom 1536-well assay plates. Compounds were then transferred via Kalypsys pin tool equipped with 1536-pin array (10 nL slotted pins, V&P Scientific, San Diego, CA). Next, 1 uL of ATP / ADP mix (4 uM ATP / 1 uM ADP final concentrations in 20 mM HEPES pH 7.4, 60 mM MgCl2, and 0.1% CHAPS) was added for a total reaction volume of 3 uL. The plates were incubated at room temperature for 60 minutes. To detect the activity, 2 uL of ADP-Glo reagent 1 was added to each well followed by 45 min room temperature incubation. Then, 4 uL of ADP-Glo reagent 2 was added to each well and the plates were incubated further for 30 min at room temperature. Finally, luminescence signal was detected using the PerkinElmer ViewLux plate reader (30 sec exposure). The data was normalized to control wells with 20% ADP / 80% ATP and wells with 100% ATP.
% is set by controls: 0 for no effect and ±100 for the full control effect.

| SMILES | activity change, negative = inhibition |
| --- | --- |
| Cc1cnc(NC(=O)CSc2c(Cl)cccc2Cl)s1 | -1.84% (inactive) |
| Cc1cc(=O)n2[nH]c(-c3sccc3-n3c(C)ccc3C)cc2n1 | -6.46% (inactive) |
| O=C(Cc1cccs1)N(CC1CCCO1)C1(C(=O)NC2CCCCC2)CCCCC1 (stereo not given) | -3.41% (inactive) |
| CCOC(=O)C1Nc2ccc(C(F)(F)F)cc2C2C=CCC12 (stereo not given) | 4.47% (inactive) |
| O=C1CC(c2ccccc2)=NN1c1ccc([N+](=O)[O-])cc1 | -4.44% (inactive) |
| CC(=O)N1c2ccc(S(=O)(=O)NCCC(=O)N(C)C3CCCCC3)cc2CC1C (stereo not given) | -6.51% (inactive) |
| O=C(COc1ccc(-n2cnnn2)cc1)Nc1ccccc1Cl | -3.16% (inactive) |
| Cc1cccnc1NC(=O)CSc1nnc(COc2ccc(C(C)C)cc2)n1C | 0.783% (inactive) |
| O=C(Nc1ccc(S(=O)(=O)Nc2nccs2)cc1)c1cc(-c2ccncc2)nc2ccccc12 | 1.58% (inactive) |
| Cc1csc(=O)n1CCC(=O)OCC(=O)Nc1ccc(N2CCOCC2)cc1 | 1.61% (inactive) |
| CCC(c1nnnn1Cc1ccco1)N(CCc1ccccc1)Cc1cc2ccc(OC)cc2[nH]c1=O (stereo not given) | 4.11% (inactive) |
| Cc1ccc(C(c2nnnn2CS(=O)(=O)c2ccc(C)cc2)N2CCC(C)CC2)cc1 (stereo not given) | 4.38% (inactive) |
| COc1cccc2c(C)c(C(=O)O)[nH]c12 | -4.76% (inactive) |
| CC(CNC(=O)c1ccc(Br)o1)NC(=O)c1ccc(Br)o1 (stereo not given) | -11% (inactive) |
| Cc1ccc(Cc2c(-c3ccco3)nc3ccc(Cl)cn23)cc1 | -6.35% (inactive) |
| OCCNc1nc(Nc2ccc(Cl)c(Cl)c2)nc2ccccc12 | -2.85% (inactive) |
| O=C(c1cc(-c2ccco2)nc2ccccc12)N(Cc1nnc(-c2ccc(Cl)cc2)o1)C1CC1 | 3.35% (inactive) |
| O=C(c1cc2c(s1)CCC2)N1CCN(c2ccccc2)CC1 | 0.844% (inactive) |
| O=C(c1cccnc1)N(c1cc2sc(=O)oc2c2ccccc12)S(=O)(=O)c1ccccc1 | -0.127% (inactive) |
| COc1ccc(C(=O)N2CCC(C(=O)Nc3ccc(C)cc3)CC2)cc1 | 0.698% (inactive) |
| COc1ccc(OCCCC(=O)Nc2nnc(C3CCCO3)s2)cc1 (stereo not given) | -0.361% (inactive) |
| Cc1cc(NC(=O)Nc2ccccc2[N+](=O)[O-])no1 | 4.52% (inactive) |
| O=c1oc2cc(O)ccc2cc1-c1ccc(F)cc1 | -12.4% (inactive) |

| SMILES | activity change, negative = inhibition |
| --- | --- |
| COCCNC(=O)Nc1ccc2nc(-c3ccco3)c(-c3ccco3)nc2c1 | -14.7% (inactive) |
| COc1ccc(S(=O)(=O)/N=C2\C=C(NS(=O)(=O)c3ccccc3)C(=O)c3ccccc32)cc1 | -15.5% (inactive) |
| COc1ccc(CCCc2nnc(SCc3nc4ccccc4c(=O)[nH]3)n2C)cc1 | -7.05% (inactive) |
| CCOC(=O)c1cc2c(=O)[nH]c(C(Cl)(Cl)Cl)nc2o1 | 2.4% (inactive) |
| OCCCNc1nccc(-c2cc(Nc3cccc(Cl)c3)ncn2)n1 | -9.65% (inactive) |
| O=S(=O)(Nc1ccc2cn[nH]c2c1)c1ccccc1 | 4.71% (inactive) |
| COc1cccc(C(=O)Nc2nc3ccc(S(C)(=O)=O)cc3s2)c1 | 1.96% (inactive) |
| O=c1[nH]c2ccccc2n2c(-c3ccccc3)nnc12 | -11.3% (inactive) |
| O=C(Cn1cnc2c(OCc3ccccc3)ncnc21)NCc1nc2ccccc2[nH]1 | 0.0717% (inactive) |
| O=C(Nc1nc(-c2ccncc2)cs1)C1COc2ccccc2O1 (stereo not given) | -2.71% (inactive) |
| COc1cc(=O)[nH]c(=O)n1C(=O)Cc1ccccc1 | -8.78% (inactive) |
| COc1ccc(-c2cc(C(=O)Nc3ccccc3O)c3ccccc3n2)cc1 | -3.69% (inactive) |
| Cc1cccc(C)c1NC(=O)C(c1ccc(C(F)(F)F)cc1)n1c(=O)c(-c2ccco2)nc2ccccc21 (stereo not given) | -3.23% (inactive) |
| O=C(NC1CCCCC1)C(c1cc2ccccc2o1)n1c(=O)c(-c2ccco2)nc2ccccc21 (stereo not given) | -1.4% (inactive) |
| COc1ccc(C(CNC(=O)c2ccc(OCc3cscn3)cc2)N2CCCC2)cc1 (stereo not given) | -7.47% (inactive) |
| Cc1cc2nc(-c3ccco3)c(Cc3cccc(F)c3)n2c(C)c1Br | -11.4% (inactive) |
| O=C(CCNS(=O)(=O)c1ccc(Br)s1)NCc1ccccc1Cl | -7.75% (inactive) |
| C[C@H](NC(=O)c1nc[nH]c1C(=O)N[C@@H](C)C(=O)OC(C)(C)C)C(=O)OC(C)(C)C | 1.4% (inactive) |
| CC(Oc1ccc(F)cc1)C(=O)N1CCN(c2ncccn2)CC1 (stereo not given) | -2.05% (inactive) |
| Cn1c(SCC(=O)Nc2ccc(Cl)cc2)nc(O)cc1=O | 4.32% (inactive) |
| Cc1ccc(Cn2c(C)nc3c(c2=O)c2nc4ccccc4nc2n3Cc2ccco2)cc1 | 3.85% (inactive) |
| O=C(COC(=O)c1ccccc1O)NCc1ccco1 | -6.69% (inactive) |
